Measurements as given in article PMC4336329 (PLoS ONE, 2015).
The campaign covered roughly 310,000 compounds. About 14,000 (4.5%) showed an effect of 50% or more. Effects have a minus sign here. For the sample, strong results were picked, then their nearest neighbours and some compounds at random.

target: human ether-à-go-go-related gene (hERG) potassium channel (human, UniProt Q12809); assay: primary screen, population patch clamp on CHO cells stably expressing hERG; higher = less effect of the substance
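Note: peak tail current of the secondary pulse compared with the same well before compound.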

Chain of human ether-à-go-go-related gene (hERG) potassium channel (Q12809 whole entry, looked up): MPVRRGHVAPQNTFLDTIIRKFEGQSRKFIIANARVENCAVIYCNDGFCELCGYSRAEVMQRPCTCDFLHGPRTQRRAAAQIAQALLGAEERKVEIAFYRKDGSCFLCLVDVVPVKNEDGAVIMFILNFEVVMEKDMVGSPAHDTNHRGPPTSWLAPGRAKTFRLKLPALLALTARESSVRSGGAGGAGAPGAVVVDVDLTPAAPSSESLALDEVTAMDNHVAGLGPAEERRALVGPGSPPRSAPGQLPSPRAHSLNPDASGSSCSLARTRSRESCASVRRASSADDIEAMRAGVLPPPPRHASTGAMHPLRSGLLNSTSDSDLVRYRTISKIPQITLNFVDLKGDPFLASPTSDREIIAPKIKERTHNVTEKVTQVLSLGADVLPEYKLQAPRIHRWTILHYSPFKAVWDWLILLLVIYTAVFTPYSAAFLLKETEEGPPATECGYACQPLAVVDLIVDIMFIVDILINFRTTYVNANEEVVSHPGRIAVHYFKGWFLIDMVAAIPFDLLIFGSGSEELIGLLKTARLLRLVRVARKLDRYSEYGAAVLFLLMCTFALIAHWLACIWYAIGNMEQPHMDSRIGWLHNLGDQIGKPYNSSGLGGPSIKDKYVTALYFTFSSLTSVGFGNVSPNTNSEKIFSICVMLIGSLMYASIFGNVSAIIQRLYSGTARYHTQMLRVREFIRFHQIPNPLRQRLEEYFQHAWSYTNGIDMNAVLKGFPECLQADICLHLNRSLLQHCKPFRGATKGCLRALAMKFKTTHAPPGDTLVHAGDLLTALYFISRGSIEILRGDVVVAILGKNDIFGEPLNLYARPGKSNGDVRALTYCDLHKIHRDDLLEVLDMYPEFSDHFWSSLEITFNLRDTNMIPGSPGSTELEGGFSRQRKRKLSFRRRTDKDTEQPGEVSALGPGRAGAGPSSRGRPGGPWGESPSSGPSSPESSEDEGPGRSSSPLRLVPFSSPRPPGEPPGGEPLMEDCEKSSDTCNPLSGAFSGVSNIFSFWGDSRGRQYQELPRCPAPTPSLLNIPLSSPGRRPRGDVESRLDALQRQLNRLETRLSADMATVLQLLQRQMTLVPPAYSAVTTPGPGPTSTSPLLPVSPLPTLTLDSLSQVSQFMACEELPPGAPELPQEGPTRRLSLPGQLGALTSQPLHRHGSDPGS

Compound | hERG current change (%, negative = inhibition) at 10uM
O=C(NNS(=O)(=O)c1cccc(Cl)c1)c1cc(-c2ccc(F)cc2)nc2ccccc12 | 11.6%
O=C(c1cccc(-n2cnnn2)c1)N1CCOCC1 | -8.49%
COc1ccc(CC(=O)Nc2sc3c(c2C(N)=O)CCCC3)cc1 | -1.39%
CN(Cc1ccccn1)C(=O)C1CCC(=O)N(CCc2ccc(Cl)cc2)C1 (stereo not shown) | -53.1%
COc1ccc(NC(=O)CN2CCC(C)CC2)cc1 | -4.51%
Cn1ccc(C(=O)NC(=S)N2CCSCC2)n1 | 9.2%
COc1cc(/C=C(\C#N)C(=O)Nc2ccc3ccccc3c2)c([N+](=O)[O-])cc1OC | 8.14%
CCCCN(CCCC)CCNC(=O)CN1C(=O)CSc2ccc(S(=O)(=O)N3CCOCC3)cc21 | -38.8%
CCc1cccc(NC(=O)C2CC2c2ccccc2)c1 (stereo not shown) | 14.5%
CC(C)c1ccc(/C=C2\SC(=S)N(CCC(=O)NCCCn3ccnc3)C2=O)cc1 | -17.3%
CC(C)COc1ccc(C(=O)Nc2ccc(N3CCOCC3)cc2N2CCOCC2)cc1 | 1.07%
S=C(NCCCc1ccccc1)Nc1ccccc1Cl | 2.38%
Cc1occc1-c1nnc(SCC(=O)N2CCN(c3ccccc3)CC2)n1C | -27.8%
Cc1ccc(Cn2nnnc2CN2CCC(O)(c3ccccc3F)CC2)cc1 | -21.5%
CC(OC(=O)c1ccc(NS(=O)(=O)c2cccs2)cc1)C(=O)N(C)C1CCCCC1 (stereo not shown) | -0.558%
C/C(CC(=O)Nc1ccccc1Cl)=N\NC(=O)C(=O)NCCO | 6.65%
COc1cccc(Cn2cccc(NC(=O)Nc3cccc(C#N)c3)c2=O)c1 | 6.1%
CCOC(=O)N1CCC(NC(=O)CC(NS(=O)(=O)c2ccc(Cl)cc2)c2ccco2)CC1 (stereo not shown) | -53%
COc1ccc(C2Nc3ccccc3C(=O)N2c2ccccc2)cc1CN1CCOCC1 (stereo not shown) | -26.7%
Cc1ccc(C)c(CN2C(=O)CSc3ccc(C(=O)N4CCCC4)cc32)c1 | -17%
O=C(N/C(=C\c1ccccc1)C(=O)N1CCOCC1)c1ccccc1Br | 17.9%
CCOc1cc2[nH]c(=O)n(CCCN3CCCC3=O)c(=O)c2cc1OCC | -6.1%
Cc1ccc(C(=O)NCc2cccnc2)cc1S(=O)(=O)N1CCCCCC1 | -65.7%
Cn1cnnc1SCc1ccccc1[N+](=O)[O-] | 13.7%
COc1ccc(-c2csc(COC(=O)C(C)(C)C)n2)cc1 | 18%
Cc1ccc(C)c(S(=O)(=O)N2CCCCC2CCNC(=O)C(=O)NCc2ccccn2)c1 (stereo not shown) | -19.8%

Compound | hERG current change (%, negative = inhibition) at 10uM
O=C(COc1ccc(Nc2ccccc2)cc1)Nc1ccncc1 | -30.1%
Cl.Clc1ccccc1CNCc1ccncc1 | -0.497%
Br.COc1ccc(Nc2nc(-c3sc(NC(C)=O)nc3C)cs2)cc1 | 3.32%
COc1ccc(CNC(=S)NCc2ccc(OC(C)C)cc2)cc1 | -3.86%
CCN1CCN(c2nc(Nc3ccccc3)nc(N)c2[N+](=O)[O-])CC1 | -63%
CCN(Cc1ccc(O)cc1)CC1CCCN(CCc2cccc(F)c2)C1 (stereo not shown) | -71.1%
CCCCC(=O)Nc1cc(OCC)c(NC(=O)c2ccccc2[N+](=O)[O-])cc1OCC | -4.27%
O=C(Cn1cc2c(n1)CCCC2)NCCCN1CCN(c2ccccc2F)CC1 | -31.1%
Cc1ccc(NC(=O)C2OCCc3ccccc32)cc1C (stereo not shown) | -3.78%
CC12CC[C@H]3[C@@H](CCC4(O)C[C@H](O)CCC34/C=N/NC(=O)c3ccccc3Cl)C1(O)CCC2C1=CC(=O)OC1 (stereo partly shown) | 9.69%
C/C(=N\NC(N)=S)C1(C)CCCCC1 | 9.27%
COc1cccc(NC(=O)CN(C)C(=O)/C=C/c2cn(Cc3ccccc3)nc2-c2cccnc2)c1 | -59.4%
COCCNC(=O)c1onc(CSc2ccccc2)c1C(=O)O | 7.09%
COc1ccc(C(=O)Nc2ccc(C(=O)NCCc3ccc(OC)c(OC)c3)cc2)cc1 | 30.5%
COc1ccc(CN2CCN(Cc3cccc4nonc34)CC2CCO)c(C)c1C (stereo not shown) | -68.3%
Cc1ccc(S(=O)(=O)N2CCC(=O)N(C(COCc3ccc(Cl)cc3)C(C)C)CC2)cc1 (stereo not shown) | -51.7%
Cc1oc(-c2ccc(Cl)cc2)nc1CN1CCCC(C(=O)N2CCOCC2)C1 (stereo not shown) | -53.8%
N#Cc1cccc(S(=O)(=O)N2CCN(c3ccnc4cc(Cl)ccc34)CC2)c1 | -70.7%
CSCC(=O)NC1CCCN(C2Cc3ccccc3C2)C1 (stereo not shown) | -5.38%
COc1ccccc1OCC(=O)NCCS(=O)(=O)N1CCN(c2ccc(F)cc2)CC1 | -60.8%
O=C(COC(=O)c1ccc(Br)o1)Nc1ccc(Br)cc1 | 19%
O=C(CCCN1C(=O)/C(=C/c2ccccc2Cl)SC1=S)NNC(=O)c1ccccc1Cl | 29.8%
Cc1ccc(CNC(=O)CN2C(=O)COc3ccc(S(=O)(=O)N4CCCCC4)cc32)o1 | 16%
CCn1c(SCC(=O)Nc2cc(C)nn2-c2ccccc2)nnc1-c1cccs1 | -12.9%
CCOC(=O)N1CCN(C(=O)CSc2nnc(CNC(=O)c3ccccc3F)o2)CC1 | 6.37%
O=C(c1ccc(F)cc1)N1CCN(c2ccc(N3CCOCC3)nn2)CC1 | -12%
